# Screens deposited in PubChem BioAssay by several laboratories.
# E coli growth-1: inhibitors of Escherichia coli growth. OD600 absorbance (no concentration beside the values). OD600, 23 h; active compounds read low. AID 1053175. 330,000 tested, 0.21% active;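 active = OD600 absorbance below the run mean of sample wells minus 3.6 SD, in any replicate, cut at about 0.56 in these data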
# Tat export inh: inhibitors of E. coli Tat protein transport; E. coli MC4100 TorA-mCherry Tat export, fluorescence; inhibition, % at 10 µM; 340,000 tested, 0.036% active;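 active = mean replicate inhibition at least 50% and at least half of replicates individually reaching 50%; inconclusive = only one of the two criteria met; inactive = neither criterion met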;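 note: exported cargo escapes ClpAP degradation while cytoplasmic cargo is degraded and loses fluorescence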
# phage Ecoli inh: E. coli growth loss with phage present | 360,000 tested, 0.26% active | inhibition, % at 11.9 µM | growth absorbance; in the data active = inhibition above about 11%
# E coli growth-2: reduces bacterial viability in AddAB counter-screen. E. coli V3065 growth, OD600 absorbance, 18 h. inhibition, % at 11.9 µM. 330,000 tested, 0.27% active;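 active = inhibition above the campaign's mean inhibition across all tested compounds plus 3 SD, cut at about 9.9% in these data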;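 note: uninfected addAB+ strain grown without phage in ampicillin broth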
# AddAB inh: less growth of phage-infected E. coli with AddAB; 330,000 tested, 0.29% active; inhibition, % at 11.9 µM; E. coli expressing H. pylori AddAB, absorbance growth; in the data active = inhibition above about 12%
# Numbers stand for hits; - = inactive; ? = inconclusive; . = no result given. Rows were chosen to be rich in hits. Some 0.51% of all compounds tested hit in one or more screens of this group.
SMILES,E coli growth-1,Tat export inh,phage Ecoli inh,E coli growth-2,AddAB inh
CNCC(Cc1ccccc1)NCC(CC1CCCCC1)NCCCc1ccccc1 (centres undefined),0.47,.,.,.,.
COc1ccccc1NC(c1cccnc1)c1ccc2cccnc2c1O (centres undefined),-,-,-,-,-
CC(=O)NNC(=S)NC(=O)c1ccccc1,0.4,-,-,-,-
Cc1cccc(C(=O)CC(=O)c2cc(Cl)ccc2O)c1,0.47,-,.,-,-
NC(=O)NN=Cc1ccc([N+](=O)[O-])o1,0.064,.,.,.,.
Cc1nonc1C(=O)NN=Cc1ccc([N+](=O)[O-])o1,0.5,.,.,.,.
Cc1cc(C(=O)NN=C2CC(=O)CC(C)(C)C2)c(C)n1-c1ccccc1,-,.,.,.,.
CC(C)C(=O)NC(=O)C1CCCN1C(=O)C=Cc1ccccc1 (centres undefined),-,.,.,.,.
O=C1CC(c2ccc(S(=O)(=O)NCc3ccncc3)cc2)CN1 (centres undefined),-,-,13,-,-
CCN1CCN(c2ccc(S(=O)(=O)N3CCCCC3)cc2NC(=O)c2ccc([N+](=O)[O-])o2)CC1,-,-,-,-,-
O=C(Cn1cc(C(F)(F)F)ccc1=O)NN=Cc1cccc(Cl)c1,-,.,.,.,.
O=C(Nc1cccc(Cl)c1)Nc1nccs1,0.54,-,-,-,-
CCC(=O)NNC(=S)NC(=O)c1ccc(C)cc1,0.5,-,-,-,-
COC(=O)C=c1sc(=C(C#N)C(=O)NCc2ccccc2)n(-c2ccccc2)c1=O,-,.,.,.,.
CCCC(CN1CCCC1CN1C(N)=NCC1Cc1ccccc1)N1CC(C(C)CC)N(CCc2ccc(Cl)c(Cl)c2)C1=N (centres undefined),0.338,.,.,.,.
O=C(NCc1ccccc1)C1CCN(S(=O)(=O)c2cccc3cccnc23)CC1,-,-,-,-,-
Cc1ccc(C=NNC(=O)c2ccc(Cn3cc(Br)c([N+](=O)[O-])n3)o2)o1,-,.,.,.,.
CC[C@@H](C)[C@@H]1CN([C@@H](CN2CCC[C@H]2CN2C(N)=NC[C@H]2CC(C)C)C(C)C)C(=N)N1CCc1ccc(Cl)c(Cl)c1,0.127,-,-,-,-
COc1ccc(NC(=O)NNC(=O)c2cc3ccccc3cc2O)cc1,-,-,-,10,-
O=c1cc2oc3cc(O)c(O)cc3c(-c3ccccc3O)c-2cc1O,-,-,.,.,.
N#Cc1cccc(NC(=O)Nc2cccs2)c1,0.54,-,-,-,-
CCC(C(=O)NC1C(=O)N2C(C(=O)O)=C(CSc3nnc(C)s3)CSC12)c1ccccc1 (centres undefined),-,-,-,-,-
Cn1c(SCC=Cc2ccccc2)nnc1-c1ccco1,-,.,.,.,.
CCCCNC(=S)Nc1ccc([N+](=O)[O-])cc1,0.52,-,-,-,-
O=C(CSc1ccc(-c2ccccn2)nn1)c1ccc(F)cc1,-,-,-,11,-
SMILES,E coli growth-1,Tat export inh,phage Ecoli inh,E coli growth-2,AddAB inh
O=C(NN=Cc1cc([N+](=O)[O-])ccc1O)C1CC1,-,.,.,.,.
C[C@@H](CN1CCC[C@H]1CN1C(N)=NC[C@@H]1Cc1ccccc1)N1C[C@@H](Cc2ccccc2)N(CCc2ccc(Cl)c(Cl)c2)C1=N,.,65.8,.,-,-
CC(=NNc1ccc2nncn2n1)c1ccc(Cl)s1,-,.,.,.,.
Cc1ccc(C=NNC(=O)CSc2nnc(-c3ccccc3)n2-c2ccc(Cl)cc2)o1,-,.,.,.,.
Oc1ccc(-c2nc(-c3ccc(F)cc3)c(-c3ccncc3)[nH]2)cc1,0.32,-,-,-,-
Cc1ccsc1C=NNC(=O)c1ccc([N+](=O)[O-])cc1,-,.,.,.,.
Nc1nc(-c2ccccn2)nc(N)c1Cc1ccc(Cl)cc1Cl,0.36,-,-,-,-
COc1ccc(-c2oc(N=CN3CCOCC3)c(C#N)c2-c2ccc(OC)cc2)cc1,-,.,.,.,.
COc1cc(C=NNC(=O)c2ccc(Cn3cc(Br)c([N+](=O)[O-])n3)o2)cc(OC)c1O,-,.,.,.,.
COC(=O)c1ccc(NC(=O)Nc2ccc(F)cc2F)cc1,-,-,-,-,-
COC(=O)[C@@]1(Cc2ccc(F)cc2)C2c3cc(C(=O)N4CCCC4)n(CCc4ccc(O)c(O)c4)c3CC2CN1C(=O)c1ccccc1 (some centres undefined),-,.,.,.,.
O=C(CC(=O)c1cc(Cl)ccc1O)c1ccccc1,0.48,-,-,-,-
CC[C@]12C(=O)N(C)CC(C3C(=O)N(C)C(=O)C31)N2C(=O)c1ccc(Br)cc1 (some centres undefined),-,.,.,.,.
Cc1ccc(-c2nc3ccc([N+](=O)[O-])cc3[nH]2)cc1,-,-,-,-,-
O=C(CNc1ccccc1)NN=Cc1ccc([N+](=O)[O-])o1,0.49,.,.,.,.
CCC(C)c1ccc(C(C)NC(=S)NC2CCCCC2)cc1 (centres undefined),.,-,-,11,-
O=C(c1cc(O)c(O)c([N+](=O)[O-])c1)c1ccccc1F,-,57,-,-,-
CC(=O)NCc1ccc(C(=O)CCl)s1,0.489,-,-,-,-
O=C1CC(c2ccc(S(=O)(=O)NC3CC3)cc2)CN1 (centres undefined),-,-,-,-,-
COc1cccc(-c2cnc(C(O)c3ccc(F)cc3)[nH]2)c1 (centres undefined),.,.,-,.,.
NC(Cc1ccc([N+](=O)[O-])cc1)=NOC(=O)C(c1ccccc1)c1ccccc1,-,.,.,.,.
CC(C)NC(=O)N(C)CC1Oc2ccc(NS(=O)(=O)c3ccc(Cl)cc3)cc2CC(=O)N(C(C)CO)CC1C (centres undefined),-,.,.,.,.
CC[n+]1c(/C=C/c2c[nH]c3ccccc23)ccc2cc(C)ccc21,0.463,-,-,.,.
COCC1=C(C(=O)OC(C)OC(=O)OC(C)C)N2C(=O)C(NC(=O)C(=NOC)c3csc(N)n3)C2SC1 (centres undefined),0.28,.,.,.,.
CC(=NNc1cc(C)nc(-c2ccccc2O)n1)c1ccccc1,-,.,.,.,.
SMILES,E coli growth-1,Tat export inh,phage Ecoli inh,E coli growth-2,AddAB inh
CCCCCCCCCC(=O)N1CCN(c2cc3c(cc2F)c(=O)c(C(=O)O)cn3CC)CC1,-,-,-,-,-
O=C(NN=Cc1ccc([N+](=O)[O-])o1)C1CC1,0.065,.,.,.,.
CCC[C@@H](CN1CCC[C@H]1CN1C(N)=NC[C@@H]1Cc1ccccc1)N1C[C@@H](Cc2ccccc2)N(CCc2ccc(Cl)c(Cl)c2)C1=N,.,-,-,-,-
CCOc1ccc(C=NNC(=O)c2nnn(-c3nonc3N)c2-c2cccs2)cc1,-,.,.,.,.
CCc1nnc(NN=Cc2ccc(N3CCC(C)CC3)c([N+](=O)[O-])c2)n1N,-,.,.,.,.
CCC[C@@H](CN1CCC[C@H]1CN1C(N)=NC[C@H]1CC(C)C)N1C[C@@H](Cc2ccccc2)N(CCCC2CCCC2)C1=N,0.268,-,-,-,-
c1ccc(Nc2nc(NCc3ccco3)c3ccccc3n2)cc1,0.31,-,-,-,-
CN(C)c1ccc(/C=C/c2ccc3ccccc3[n+]2C)cc1,0.29,-,-,18,28
O=C(CSc1nc2ccccc2[nH]1)Nc1ccc2c(c1)OCCO2,-,-,-,10,-
CCC[C@@H](CN1CCC[C@H]1CN1C(N)=NC[C@H]1CC(C)C)N1C[C@@H](Cc2ccccc2)N(CCc2ccc(Cl)c(Cl)c2)C1=N,0.0585,-,-,-,-
CC[C@@H](C)[C@@H]1CN([C@@H](C)CN2CCC[C@H]2CN2C(N)=NC[C@H]2CC(C)C)C(=N)N1CCc1ccc(Cl)c(Cl)c1,.,-,-,-,-
C[n+]1c2n(c3ccccc31)N=C(c1ccc(-c3ccccc3)cc1)CS2,0.3,-,-,-,-
CCCCC(=O)NC(c1ccc(OC)c(OC)c1)c1c(O)ccc2ccccc12 (centres undefined),-,-,.,-,-
NC1=NC[C@@H](CC2CCCCC2)N1CCc1cc(C(F)(F)F)cc(C(F)(F)F)c1,0.062,-,.,-,-
Cc1cc(C(=O)N/N=C/c2ccc(O)c(O)c2O)c(C)n1-c1ccccc1,.,-,20,.,.
CCCCCCCCCCCCCCCCn1cc[n+](C)c1,0.066,?,-,-,-
